In PubChem BioAssay AID1117319 (Southern Research Institute, 2015):
Where “and” joins values, the source holds several entries; their conditions need not be identical. Equal entries are not always repeated. Among all 260,000 compounds or so, about 1,500 (0.58%) were called active. About 5% were inconclusive and are not listed.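 Rule for the calls: active = inhibition above a set limit at one or more doses, reproduced on every date tested; inconclusive = results disagree between test dates, or hit never tested in dose response; inactive = the rest.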 Not all results are given here. Entries with a potency or affinity are not part of this list.

molecular target: Virion infectivity factor (Human immunodeficiency virus type 1 group M subtype B (isolate BH10)) + Virion infectivity factor (Human immunodeficiency virus type 1 group M subtype B (isolate BRU/LAI)) + Virion infectivity factor (Human immunodeficiency virus type 1 group M subtype B (isolate PCV12)) + Virion infectivity factor (Human immunodeficiency virus type 1 group M subtype B (isolate HXB2)) + DNA dC->dU-editing enzyme APOBEC-3G (Homo sapiens) (UniProt P69720+P69721+P69722+P69723+Q9HC16); assay: HIV-1 Vif–A3G interaction blockers – biochemical, TR-FRET, GST-Vif 1-94, biotin-A3G peptide, dose response retest, primary screen (AID 1117319); details: TR-FRET GST-Vif / biotin-A3G peptide binding; hits give high values;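 note: Vif residues 1-94 fused to GST binding biotinylated APOBEC3G peptide 110-148; 0% = full assay without inhibitor and 100% = GST in place of GST-Vif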

inhibition, inactive:
CC1CC(C)CN(CC(C)(C)NS(=O)(=O)c2ccccc2)C1 (configuration not stated) 17.8%
O=C1C2C3C=CC(CC3)C2C(=O)N1c1ccc(Cl)cc1 (configuration not stated) 1.42%
CCN(CC)C(=O)[C@H]1C[C@H](CC(=O)NC(C)(C)C)C(=O)N2CCc3c([nH]c4cc(CCC(=O)N(C)C)ccc34)[C@]12C -0.23%
Cc1c(NS(=O)(=O)c2ccc(Cl)c(C(=O)OC(C)C(=O)NCc3ccco3)c2)c(=O)n(-c2ccccc2)n1C (configuration not stated) 5.59%
COc1cccc(OC)c1C(=O)OCC(=O)NCc1ccco1 5.04%
COC(=O)CNC(=O)C(C)(C)Oc1ccc(Cl)cc1 -6.52%
O=C(COC(=O)Cc1ccc(F)cc1)NCc1ccco1 -14.6%
O=C(COC(=O)Cc1ccc(Cl)c(Cl)c1)NCc1ccco1 7.25%
CC(C)(Oc1ccc(Cl)cc1)C(=O)NCC(c1ccco1)N1CCCCC1 (configuration not stated) 1.39%
COc1ccccc1OCC(=O)NCc1ccco1 8.05%
CNC(=S)N1CCN(c2ccc(Cl)c(Cl)c2)CC1 1.98%
O=C1CSC(c2ccc(Cl)c(Cl)c2)N1c1nccs1 (configuration not stated) 2.94%
CN(C)C(=O)c1ccc(NC(=O)CSc2nnc(-c3ccc4c(c3)OCO4)o2)cc1 1.62%
C/C(=N\Nc1ccc(F)cc1)c1ccc(N2CCOCC2)c(F)c1 6.07%
CC(=O)c1ccc(NC(=O)c2cnsn2)cc1 4.53%
CCN(CC)C(=O)[C@H]1C[C@H](CC(=O)NCCc2ccccn2)C(=O)N2CCc3c([nH]c4cc(CCC(=O)N(C)C)ccc34)[C@]12C 17.5%
CCNC(=S)N/N=C/c1c(C)nn(-c2cccc(Cl)c2)c1Cl 5.39%
CC(=O)C1=C(C)OC(N)=C(C#N)C1c1cc2cc(C)c(C)cc2nc1Cl (configuration not stated) 9.71%
CC(=O)C1=C(C)OC(N)=C(C#N)C1c1cc2cccc(C)c2nc1Cl (configuration not stated) -1.1%
COc1ccc2nc(NC(=O)C3CCN(C(=O)c4ccc(F)cc4)CC3)sc2c1 -12.6%
CCc1oc(C(=O)OC)cc1CSC(=N)N -0.44%
Cc1cc2ccccn2c1C(=O)c1nc(NCc2ccccc2)ncc1Cl -3.29%
COc1cccc(C(=O)OCC(=O)Nc2ccc3c(c2)OCCO3)c1 -5.71%
CSc1ncccc1C(=O)OCC(=O)NC(=O)NCCC(C)C -2.12%
O=C(NCC(c1cccs1)N1CCOCC1)c1ccc(Br)o1 (configuration not stated) 22.6%
COc1ccc(-c2nnc(Nc3ccc(S(=O)(=O)Nc4nccs4)cc3)c3ccccc23)cc1 12.6%
CC(=O)Nc1ccc(S(=O)(=O)Nc2nccs2)cc1 -1.8%
COC(=O)[C@H](C)NC(=O)Nc1ccccc1C(F)(F)F 8.61%
CNC(=O)C12CCC(C)(c3nc4cc(C)c(C)cc4nc31)C2(C)C (configuration not stated) 2.01%
CCOC(=O)C1CCN(Cc2cnc(Oc3ccc(N)cc3)s2)CC1 3.48%
CCOC(=O)C1CCN(Cc2cnc(Oc3ccc(C(C)(C)C)cc3)s2)CC1 28.3%
Cc1cc(CNC(=O)CCc2nnc(CCCCc3ccccc3)o2)nn1C -5.35%
Cc1ccc(-c2cc(Cc3ccc(N(C)C)cc3)c(=O)[nH]n2)cc1 -0.03%
CN(C)c1ccc(C(=O)c2ccc(O)cc2O)cc1 -0.42%
O=C(Nc1ccc(Cl)cc1)C(c1ccccc1)N(CCO)CCO (configuration not stated) -1.42%
COC(=O)c1ccc(CSc2nnc(-c3ccccc3)n2C)o1 2.37%
O=C(O)c1ccc(S(=O)(=O)c2ccccc2C(=O)O)c([N+](=O)[O-])c1 -4.06%
O=C(O)c1ccc(C(=O)c2cc([N+](=O)[O-])cc([N+](=O)[O-])c2)cc1 -9.99%
Cc1cc(C(=O)Nc2ccccc2Cc2ccccc2)no1 -1.05%
CCOC(=O)c1c(NC(=O)c2cccs2)sc(C)c1CC -1.19%
Cc1sc(NC(=O)c2cccs2)c(C(=O)OC(C)C)c1C 2.47%
O=C(O)/C(=C/c1ccc(Cl)c([N+](=O)[O-])c1)c1ccc(S(=O)(=O)N2CCCCC2)s1 19.6%
COc1c(C)cc(C(=O)C2CCCN(C(=O)c3cc(C)nc(C)n3)C2)cc1C (configuration not stated) -12.6%
CCc1cccc(NC(=O)CN(C)S(=O)(=O)c2cccc3cccnc23)c1 5.83%
COc1c(O)cc2c(c1O)C(=O)CC(c1ccccc1)O2 (configuration not stated) 2.35%
COc1cc(O)c(CCO)c2c1C(=O)C[C@@H](C)O2 1.87%
O=C(NCc1cccnc1)c1ccc(CS(=O)(=O)Cc2ccc(Cl)cc2)o1 21.4%
CCc1cccc(NC(=O)C2CCN(S(=O)(=O)c3c(C)noc3C)CC2)c1 -1.11%
Cc1noc(C)c1S(=O)(=O)N1CCC(C(=O)NC2CCN(Cc3ccccc3)CC2)CC1 28.3%
CCCCn1c(SCC(=O)c2ccc(OCC)cc2)nc2cc(S(N)(=O)=O)ccc21 3.73%
CN1CC(=O)N(CC(=O)Nc2ccc(Cl)c(C(F)(F)F)c2)C1=O -5.66%
COc1ccc(NC(=O)CCCCCN2C(=O)CCC2=O)cc1Cl -2.09%
O[C@H]1C[C@H](c2ccccc2)N(CC2CCCCC2)C[C@@H]1n1cc(C2CC2)nn1 -3.24%
Cc1ccccc1N(C(=O)Cn1nnc2ccccc21)C(C(=O)NCc1ccco1)c1ccncc1 (configuration not stated) -7.73% and -2.99%
Cc1ccc(C)c(N(C(=O)Cn2nnc3ccccc32)C(C(=O)NCc2ccco2)c2ccncc2)c1 (configuration not stated) -2.7%
CC(C)Oc1ccc(N2CC(C(=O)Nc3ccccc3C(=O)NC3CC3)CC2=O)cc1 (configuration not stated) -13%
Cc1ccc2[nH]c(=O)c(C3=NN(C(=O)CCC(=O)O)C(c4cccs4)C3)c(-c3ccccc3)c2c1 (configuration not stated) 2.41%
